Most compounds without a hit are left out; they make up all but 2% or so of the library.
Neddyl block: inhibitors of cullin neddylation, primary screen, biochemical, TR-FRET, uHTS, NAE and Ubc12; NEDD8-conjugating enzyme Ubc12 (Homo sapiens) + NEDD8-activating enzyme E1 regulatory …; inhibition, % at 25 µM; 0.58% of 360,000 active; in the data active = inhibition above about 36%
Target sequence (P61081 whole entry, looked up): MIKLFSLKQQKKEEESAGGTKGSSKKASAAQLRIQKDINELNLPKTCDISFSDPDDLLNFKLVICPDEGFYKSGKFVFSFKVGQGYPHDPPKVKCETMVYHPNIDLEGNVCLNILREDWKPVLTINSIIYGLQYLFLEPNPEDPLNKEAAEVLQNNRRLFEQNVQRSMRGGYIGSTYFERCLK
Target sequence (Q13564 whole entry, looked up): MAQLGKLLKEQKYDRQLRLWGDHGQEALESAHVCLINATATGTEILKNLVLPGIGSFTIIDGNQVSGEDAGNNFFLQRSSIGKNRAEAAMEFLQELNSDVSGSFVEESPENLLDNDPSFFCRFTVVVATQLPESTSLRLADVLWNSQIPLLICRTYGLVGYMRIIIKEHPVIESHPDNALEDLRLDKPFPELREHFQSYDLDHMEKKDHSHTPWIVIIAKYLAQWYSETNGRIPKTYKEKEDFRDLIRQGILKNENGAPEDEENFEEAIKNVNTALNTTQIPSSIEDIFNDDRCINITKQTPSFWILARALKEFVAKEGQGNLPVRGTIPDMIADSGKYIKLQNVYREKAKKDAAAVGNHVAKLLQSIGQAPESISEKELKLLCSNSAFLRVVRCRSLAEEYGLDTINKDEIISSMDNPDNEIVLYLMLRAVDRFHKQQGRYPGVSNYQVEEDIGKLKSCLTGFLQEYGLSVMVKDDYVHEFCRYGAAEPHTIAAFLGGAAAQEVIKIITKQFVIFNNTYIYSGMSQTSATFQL
ARNT TACC3 PPI: disruptors of ARNT/TACC3 protein interaction, primary screen, biochemical, AlphaScreen, single concentration. Transforming acidic coiled-coil-containing protein 3 (Homo sapiens), Q9Y6A5. AlphaScreen His-ARNT PAS-B/GST-TACC3 binding, luminescence; TACC3 fragment carries E629A point mutation. inhibition, % at 9.99 µM. 0.66% of 390,000 active;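 active = mean inhibition of replicates at least 50% and at least half of replicates each reaching 50%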;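 also: 0% = complete ARNT plus TACC3 wells and 100% = ARNT alone without TACC3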
NadD inh: inhibitors of S. aureus NadD, primary screen, biochemical, colorimetric, uHTS; inhibition, % at 20 µM; purified NadD enzyme, colorimetric absorbance read-out; Nicotinate-nucleotide adenylyltransferase NadD (Staphylococcus aureus N315); AID 602399, 2012; 0.78% of 360,000 active; in the data active = inhibition above about 26%
DAGLB inh: DAGLB lipase inhibitors, primary screen, biochemical, fluorescence, HTS; HEK293T DAGLB membrane lysate, EnzChek fluorogenic substrate; 0.059% of 340,000 active; inhibition, % at 5.17 µM; AID 504411, 2011; Diacylglycerol lipase-beta (Homo sapiens), Q8NCG7; in the data active = inhibition above about 34%;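 also: 0% = enzyme with vehicle and 100% = wells lacking enzyme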
sPLA2-III inh: human group III sPLA2 inhibitors, primary screen, biochemical, QFRET, BODIPY PC-A2 liposome substrate. Group 3 secretory phospholipase A2 (Homo sapiens), Q9NZ20. 0.56% of 370,000 active. QFRET BODIPY PC-A2 liposome hydrolysis, fluorescence. inhibition, % at 12.2 µM;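 active = inhibition above mean plus 3 SD of compounds lying within the high and low control bounds, cut at about 19% in these data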;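 also: 0% = median of test compound wells and 100% = no enzyme DMSO wells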
hGIII sPLA2 conf: human group III sPLA2 inhibitors, confirmation, biochemical, QFRET, triplicate; shares compounds with sPLA2-III inh; recombinant hGIII-sPLA2, BODIPY PC-A2 QFRET fluorescence; inhibition, % at 12.2 µM; 34% of 2,000 active; AID 743280, 2014;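 active = mean inhibition across triplicates above the hit cutoff set in the earlier primary screen, cut at about 19% in these data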;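 also: 0% = enzyme with DMSO and 100% = DMSO wells lacking enzyme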
535nm interf: 535nm fluorescence optical interference, confirmation, artefact control for HGIII-sPLA2 inhibitor project, biochemical, QFRET. 8.5% of 2,000 active. shares compounds with sPLA2-III inh. inhibition, % at 12.2 µM. BODIPY FL product fluorescence interference;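 active = average inhibition above the solvent-only control mean plus 3 SD, cut at about 6% in these data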;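 also: 0% = DMSO with substrate plus product and 100% = DMSO with substrate alone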
BODIPY interf DR: 535nm fluorescence optical interference, dose response, artefact control for HGIII-sPLA2 inhibitor project, biochemical, QFRET; shares compounds with sPLA2-III inh; BODIPY FL product fluorescence interference, cell-free; IC50, µM; 240 tested, under 10 active;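 active = IC50 at or below 10 µM; inactive = IC50 above 10 µM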
* marks the source's active call; other numbers are inactive results; x = no result shown.

SMILES	Neddyl block	ARNT TACC3 PPI	NadD inh	DAGLB inh	sPLA2-III inh	hGIII sPLA2 conf	535nm interf	others
COc1ccc(C2c3c(nc[nH]c3=O)Oc3nc[nH]c(=O)c32)cc1	11	4	0	-1	x	x	x
O=C1N/C(=N\N=C\c2cccs2)SC1Cc1cccc(Cl)c1Cl (configuration not stated)	4	-5	17	-2	20*	-11	-3
O=c1[nH]c2ccccc2n2c(=S)[nH]nc12	-19	4	3	-3	10	x	x
COc1ccc(-c2cn(CC[C@H]3CC[C@@H](NS(=O)(=O)c4ccccc4C)[C@H](CO)O3)nn2)cc1	x	-10	x	x	x	x	x
Cc1c(O)c2c(=O)n(-c3ccccc3)c(-c3ccccc3)cc2oc1=O	4	-6	7	-2	20*	7	-5
Fc1ccc(-n2c(-c3ccc4c(c3)OCO4)n[nH]c2=S)cc1Cl	-18	x	6	-1	23*	34*	5	BODIPY interf DR=>122
Cc1cc(N2CCCC2)ccc1NC(=O)COc1cccc(C(F)(F)F)c1	3	-19	5	-3	22*	35*	3	BODIPY interf DR=>122
Cc1ccc(-c2c[n+](Cc3cccc(Cl)c3)c3n2CCC3)cc1	4	-3	2	-1	-2	x	x
CC(C)NC(=O)N[C@H]1CC[C@@H](CCNS(=O)(=O)c2ccc(F)cc2)O[C@H]1CO	x	4	x	x	x	x	x
O=C(CC1CC1)N1[C@@H](CO)[C@@H]2c3ccccc3N(S(=O)(=O)c3ccc(F)cc3)C[C@@H]21	x	-4	x	x	x	x	x
CCNC(=S)NNC(=O)c1c(Cl)c(C)nn1C	4	-2	1	1	21*	9	-4
NC(N)=N/N=C(\N=Nc1ccccc1)c1ccc(Cl)cc1	-21	26	-3	11	27*	34*	2	BODIPY interf DR=>122
CC(C)(C)c1csc(NNC(=O)c2ccc(Br)cc2)n1	2	12	1	-9	47*	49*	5	BODIPY interf DR=>122
COc1ccc(OC)c(NC(=O)C(=O)N/N=C/c2ccccc2[N+](=O)[O-])c1	-11	-8	4	2	5	x	x
CCCC(=O)NC(c1ccc(OC)cc1)c1ccc2cccnc2c1O (configuration not stated)	1	20	3	16	24*	15	-9
COc1ccccc1NC(=S)NNC(=O)c1cc(C)n(C)n1	-5	x	15	-1	17	x	x
Cc1ccc(NC(=S)NNC(=O)CSc2nc3ccccc3c(=O)n2-c2ccc(C)cc2)cc1	4	13	20	7	28*	24*	4
Nc1cc(N)c2c(c1)C(=O)c1ccccc1-2	-72	12	1	13	20*	38*	4	BODIPY interf DR=>122
CCn1cc(C(=O)Nc2sc(C)c(C)c2C(=O)OC)cn1	31	-4	-3	-2	20*	-3	-12
CCCCn1c(SCc2nc(N)nc(N3CCCCC3)n2)nc2c1c(=O)n(C)c(=O)n2C	-29	-3	-5	-3	21*	4	-32
CCOC(=O)c1ccc2[nH]c(C)c(C)c2c1	20	7	0	-1	-21	x	x
CNC(=S)NNC(=O)c1oc2nc(-c3ccccc3)cc(C)c2c1N	x	1	2	-1	25*	18	-2
O=C(Cc1cccs1)NNC(=S)NCc1ccc(Cl)cc1	-5	6	-4	3	19*	45*	0	BODIPY interf DR=>122
